Test systems include HCT-15 colon; HT29 colon; SNB-75 CNS; SNB-19 CNS; U251 CNS; SK-MEL-5 melanoma; UACC-62 melanoma; LOX IMVI melanoma; SK-MEL-28 melanoma.
Test in all cases: NCI-60 one-dose screen, 48 h (100 = growth as untreated, 0 = no growth, -100 = all killed)
Holding throughout (details): 10 µM unless noted

The panel holds about 83,000 compounds, 20% with a hit somewhere; the sample as a whole holds those more often.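 Single-dose data. Exposure time 48 hours. Values below 10 considered active.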 Unmarked numbers belong to inactive results. Active and inactive are the calls of the source.

Regarding `C=CCSSC1N=CNc2nc[nH]c21` (stereo not given), the growth in the experiment with HCT-15 colon is 52.7%; in the experiment with HT29 colon, 50.1%; in the experiment with SNB-75 CNS, 46.9%; in the experiment with SNB-19 CNS it was 89.1%; in the experiment on U251 CNS, 70.2%; with SK-MEL-5 melanoma, 60.7%. Also, the growth in the experiment on UACC-62 melanoma was 16.8%; in the experiment with LOX IMVI melanoma, 7.74% (active); in the experiment on SK-MEL-28 melanoma, 114%.
On to `Cn1cc(-c2nonc2-c2cn(C)c3ccc(F)cc23)c2ccccc21`, for which the growth in the experiment with HCT-15 colon was 18.8%; with HT29 colon it was 6.32% (active); with SNB-75 CNS it was -17.9% (active); in the experiment on SNB-19 CNS it was 31.6%; in the experiment with U251 CNS it was 23.5%; with SK-MEL-5 melanoma, 24.1%. The growth with UACC-62 melanoma is 30.4%; in the experiment on LOX IMVI melanoma it was 34.8%; with SK-MEL-28 melanoma, 63.3%.
Regarding `O=C1CSC(=S)N1CCc1ccc(O)cc1`, the growth was 59.3% in the experiment on HCT-15 colon; 107% in the experiment with HT29 colon; 71.3% in the experiment on SNB-75 CNS; 93% with SNB-19 CNS; 100% in the experiment with U251 CNS; 97.1% with SK-MEL-5 melanoma. Besides, the results for the growth in the experiment with UACC-62 melanoma, in the experiment on LOX IMVI melanoma and in the experiment with SK-MEL-28 melanoma were 87.5%, 77.1% and 101%, respectively.
For the molecule `COc1ccc(C(=O)/C=C/c2cccnc2Nc2cc(OC)c(OC)c(OC)c2)cc1`, the growth was 18.1% in the experiment with HCT-15 colon; 15.1% in the experiment on HT29 colon; 21.2% in the experiment on SNB-75 CNS; 36.3% in the experiment with SNB-19 CNS; 13% in the experiment with U251 CNS; 43% in the experiment with SK-MEL-5 melanoma. The growth in the experiment with UACC-62 melanoma was 50%; in the experiment with LOX IMVI melanoma it was -26% (active); with SK-MEL-28 melanoma it was 71.5%.
In the case of `COc1ccc(-n2nc(C)c3c(Nc4ccc(NC(=O)Nc5ccc(Cl)c(C(F)(F)F)c5)cc4)ncnc32)cc1`, the growth in the experiment on HCT-15 colon is -9.82% (active); in the experiment on HT29 colon it was 1.57% (active); in the experiment with SNB-75 CNS, -4.71% (active); in the experiment on SNB-19 CNS, 13.5%; in the experiment on U251 CNS, -29.2% (active); with SK-MEL-5 melanoma it was -44.7% (active). Further, the growth in the experiment with UACC-62 melanoma is 4.84% (active); in the experiment on LOX IMVI melanoma, -81.4% (active); with SK-MEL-28 melanoma, 4.78% (active).
Take `Nc1ccn(-c2ccc(Br)cc2)c(=O)n1`: the growth in the experiment on HCT-15 colon is 119%; in the experiment on HT29 colon, 125%; with SNB-75 CNS, 76.7%; in the experiment with SNB-19 CNS, 140%; with U251 CNS it was 104%; in the experiment with SK-MEL-5 melanoma, 119%. For the same molecule, the values for the growth in the experiment on UACC-62 melanoma, in the experiment with LOX IMVI melanoma and in the experiment on SK-MEL-28 melanoma were 106%, 105% and 137%, respectively.
Consider `NC(=O)c1cc(I)ccc1NC(=O)/C=C/c1ccccc1Cl`, for which the growth is 17.8% in the experiment on HCT-15 colon; 8.09% (active) in the experiment on HT29 colon; -14.5% (active) in the experiment with SNB-75 CNS; 31.9% in the experiment with SNB-19 CNS; 21.8% in the experiment on U251 CNS; 3.33% (active) in the experiment with SK-MEL-5 melanoma. In addition, the results for the growth in the experiment with UACC-62 melanoma, in the experiment with LOX IMVI melanoma and in the experiment on SK-MEL-28 melanoma were 37.8%, 50.7% and 38%, respectively.
Consider `Cc1ccc(C2=NN3C(C2)c2cc(Br)ccc2OC32CCN(Cc3ccccc3)CC2)o1` (stereo not given), for which the growth in the experiment on HCT-15 colon was 85.1%; with HT29 colon it was 107%; in the experiment with SNB-75 CNS, 79%; with SNB-19 CNS, 94.9%; in the experiment on U251 CNS, 96.3%; in the experiment on SK-MEL-5 melanoma it was 92.1%. The growth in the experiment with UACC-62 melanoma is 82.3%; in the experiment with LOX IMVI melanoma it was 94.4%; with SK-MEL-28 melanoma, 102%.
As to `c1ccc(-c2cc3n4c(-c5ccccc5)nn(-c5ccccc5)c4cnc-3n2)cc1`, the growth with HCT-15 colon is 86.2%; in the experiment on HT29 colon, 44.3%; in the experiment on SNB-75 CNS, -8.19% (active); with SNB-19 CNS, 75.9%; with U251 CNS, 26.4%; in the experiment with SK-MEL-5 melanoma, 70.5%. Besides, the growth in the experiment with UACC-62 melanoma is 45.7%; in the experiment with LOX IMVI melanoma it was 57.1%; in the experiment on SK-MEL-28 melanoma, 63.3%.
As for `CC1SC(c2ccc(N(C)C)cc2)N(NC(=O)C(O)(c2ccccc2)c2ccccc2)C1=O` (stereo not given), the growth in the experiment on HCT-15 colon was 83.8%; with HT29 colon, 93.8%; with SNB-75 CNS, 96.6%; with SNB-19 CNS, 110%; in the experiment on U251 CNS it was 91.4%; with SK-MEL-5 melanoma, 98.8%. Besides, the growth in the experiment on UACC-62 melanoma is 79.9%; with LOX IMVI melanoma it was 87.7%; in the experiment on SK-MEL-28 melanoma, 111%.
`NS(=O)(=O)c1ccc(CN=C2NC(=O)S/C2=C\c2ccc(Br)cc2)cc1`: the growth is 103% in the experiment on HCT-15 colon; 105% with HT29 colon; 89.1% in the experiment with SNB-75 CNS; 97.7% with SNB-19 CNS; 97.9% in the experiment with U251 CNS; 99.2% in the experiment with SK-MEL-5 melanoma. The results for the growth with UACC-62 melanoma, in the experiment on LOX IMVI melanoma and with SK-MEL-28 melanoma were 93.3%, 100% and 100%, respectively.
Regarding `COc1cccc(C2=NN3C(C2)c2cc(Br)cc(OC)c2OC32CCN(Cc3ccccc3)CC2)c1` (stereo not given), the growth with HCT-15 colon is 101%; in the experiment on HT29 colon, 108%; in the experiment with SNB-75 CNS, 89.5%; in the experiment on SNB-19 CNS, 101%; in the experiment on U251 CNS, 98.8%; in the experiment with SK-MEL-5 melanoma it was 99.5%. Besides, the growth with UACC-62 melanoma was 98.7%; in the experiment with LOX IMVI melanoma, 94.2%; in the experiment with SK-MEL-28 melanoma, 107%.
Take `C=C1c2nc3ccccc3n2C=C(c2ccc(OC)cc2)N1Cc1ccccc1`: the growth is 73.8% with HCT-15 colon; 73.2% in the experiment with HT29 colon; 109% in the experiment on SNB-75 CNS; 79.3% with SNB-19 CNS; 80.5% in the experiment with U251 CNS; 87.1% in the experiment on SK-MEL-5 melanoma. Moreover, the growth is 88.6% in the experiment with UACC-62 melanoma, 91.1% in the experiment on LOX IMVI melanoma and 119% in the experiment on SK-MEL-28 melanoma.
For the molecule `COc1ccc(Nc2c3c4c(cccc4[nH]c2=O)C(=O)c2ccccc2-3)cc1`, the growth with HCT-15 colon was -4.37% (active); in the experiment on HT29 colon it was -32.1% (active); with SNB-75 CNS it was 0.39% (active); in the experiment with SNB-19 CNS it was 25.8%; in the experiment with U251 CNS, 3.3% (active); in the experiment on SK-MEL-5 melanoma, -42.3% (active). In addition, the growth was 38.3% in the experiment on UACC-62 melanoma, 23.9% in the experiment on LOX IMVI melanoma and 71.1% in the experiment on SK-MEL-28 melanoma.
Turning to `Cc1cn2c(/C=C3/C(=O)Nc4c3ccc3ccccc43)c(C(F)(F)F)nc2s1`, the growth with HCT-15 colon is 27%; with HT29 colon, 0.295% (active); in the experiment on SNB-75 CNS, -6.4% (active); in the experiment on SNB-19 CNS it was 36.3%; in the experiment on U251 CNS, 17.5%; with SK-MEL-5 melanoma it was 24.7%. In addition, the growth in the experiment on UACC-62 melanoma was 31.6%; with LOX IMVI melanoma, 33.6%; in the experiment with SK-MEL-28 melanoma, 58.4%.

The values are drawn from PubChem BioAssay (NCI).
